# Assay results: the supplement of paper PMC10849652
# The full data set covers some 8,800 targets. This sample favours those with a hit. About 0.5% of all pairs of compound and target were hits. Unmarked numbers belong to inactive results.
# Compound: c1ccc([C@@H]2C[C@H]2NC2CCNCC2)cc1
# Test: log2 fold change, soluble protein after heating vs DMSO (PISA); higher = thermal stabilisation; K562 lysate, 10 uM; active = over 0.2 and 3.5 SD of the protein, either way, in both replicates (recomputed)
# Method in brief: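 Pellets of K562 cells were dounce-homogenised in PBS pH 7.4 with 1 mM MgCl2, and the crude extract was held at 1 mg/mL protein for a 30 min treatment with 10 μM compound. Aliquots were heated for 3 min over 48°C-58°C and pooled before NP-40 was added to 0.5% at 4°C. The supernatant from 21,000xg for 90 min was quantified by TMTpro 16plex LC-MS/MS with channel sums equalised. Values are reported from duplicates as log-two fold change in thermal stability relative to solvent controls.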
# UniProt Q9NW68, sequence (Q9NW68 whole entry, looked up): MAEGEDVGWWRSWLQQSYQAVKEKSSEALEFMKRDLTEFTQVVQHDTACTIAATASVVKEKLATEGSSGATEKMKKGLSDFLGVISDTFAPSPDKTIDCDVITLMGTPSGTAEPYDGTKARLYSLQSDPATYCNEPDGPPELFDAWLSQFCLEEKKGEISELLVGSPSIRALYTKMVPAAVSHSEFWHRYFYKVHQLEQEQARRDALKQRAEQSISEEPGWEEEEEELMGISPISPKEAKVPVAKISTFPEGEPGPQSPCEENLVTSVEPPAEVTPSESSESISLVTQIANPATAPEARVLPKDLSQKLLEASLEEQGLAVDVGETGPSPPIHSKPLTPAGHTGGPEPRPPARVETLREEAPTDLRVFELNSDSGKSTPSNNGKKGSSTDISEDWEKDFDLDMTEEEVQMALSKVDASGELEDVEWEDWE
# UniProt Q8N5I9, sequence (Q8N5I9 whole entry, looked up): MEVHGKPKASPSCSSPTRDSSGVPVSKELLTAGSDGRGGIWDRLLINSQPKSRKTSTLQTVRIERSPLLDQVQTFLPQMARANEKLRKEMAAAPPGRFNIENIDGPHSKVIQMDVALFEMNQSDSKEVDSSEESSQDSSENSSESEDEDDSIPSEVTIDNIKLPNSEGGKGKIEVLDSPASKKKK
# UniProt Q9BXL7, sequence (Q9BXL7 whole entry, looked up): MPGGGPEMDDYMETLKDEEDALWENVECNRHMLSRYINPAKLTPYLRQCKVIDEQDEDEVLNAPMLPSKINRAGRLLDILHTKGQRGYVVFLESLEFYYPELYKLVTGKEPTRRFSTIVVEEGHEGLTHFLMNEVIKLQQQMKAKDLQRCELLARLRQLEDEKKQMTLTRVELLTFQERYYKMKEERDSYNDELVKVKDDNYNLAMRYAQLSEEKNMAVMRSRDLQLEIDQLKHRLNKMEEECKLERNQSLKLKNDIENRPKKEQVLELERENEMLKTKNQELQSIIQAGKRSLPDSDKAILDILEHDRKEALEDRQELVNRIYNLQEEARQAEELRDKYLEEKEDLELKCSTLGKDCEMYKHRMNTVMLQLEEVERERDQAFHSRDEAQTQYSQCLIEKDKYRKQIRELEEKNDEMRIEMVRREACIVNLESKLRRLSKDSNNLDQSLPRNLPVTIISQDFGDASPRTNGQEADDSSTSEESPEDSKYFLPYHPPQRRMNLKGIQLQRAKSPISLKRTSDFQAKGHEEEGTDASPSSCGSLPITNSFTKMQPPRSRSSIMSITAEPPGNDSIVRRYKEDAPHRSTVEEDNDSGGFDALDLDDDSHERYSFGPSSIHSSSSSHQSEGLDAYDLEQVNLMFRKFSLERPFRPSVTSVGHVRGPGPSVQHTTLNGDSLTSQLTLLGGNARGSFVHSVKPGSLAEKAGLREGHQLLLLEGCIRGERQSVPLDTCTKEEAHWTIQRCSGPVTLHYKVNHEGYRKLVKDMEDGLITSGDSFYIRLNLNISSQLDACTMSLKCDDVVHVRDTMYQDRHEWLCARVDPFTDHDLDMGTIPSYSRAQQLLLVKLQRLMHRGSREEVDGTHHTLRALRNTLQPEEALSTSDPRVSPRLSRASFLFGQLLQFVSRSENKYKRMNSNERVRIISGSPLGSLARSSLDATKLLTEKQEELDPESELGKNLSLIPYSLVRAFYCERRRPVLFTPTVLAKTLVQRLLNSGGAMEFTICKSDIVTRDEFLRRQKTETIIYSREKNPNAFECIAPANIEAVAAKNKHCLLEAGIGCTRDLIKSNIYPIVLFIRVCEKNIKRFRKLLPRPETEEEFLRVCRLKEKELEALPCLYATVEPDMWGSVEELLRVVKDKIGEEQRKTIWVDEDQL
# UniProt P40227, sequence (P40227 whole entry, looked up): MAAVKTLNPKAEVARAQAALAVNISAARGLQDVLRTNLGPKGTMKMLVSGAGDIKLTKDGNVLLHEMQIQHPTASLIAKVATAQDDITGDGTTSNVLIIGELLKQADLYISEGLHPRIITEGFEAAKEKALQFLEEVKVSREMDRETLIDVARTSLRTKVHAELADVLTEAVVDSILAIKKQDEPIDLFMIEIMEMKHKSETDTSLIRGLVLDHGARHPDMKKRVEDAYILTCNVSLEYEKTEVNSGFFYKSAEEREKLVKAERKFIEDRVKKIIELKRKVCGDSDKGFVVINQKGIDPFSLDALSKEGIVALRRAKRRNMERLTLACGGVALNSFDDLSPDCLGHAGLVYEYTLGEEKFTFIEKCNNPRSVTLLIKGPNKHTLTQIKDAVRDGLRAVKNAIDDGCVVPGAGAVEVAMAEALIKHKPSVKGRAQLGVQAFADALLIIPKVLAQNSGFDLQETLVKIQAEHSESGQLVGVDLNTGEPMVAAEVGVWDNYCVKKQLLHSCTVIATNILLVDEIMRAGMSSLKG
# UniProt O60566, sequence (O60566 whole entry, looked up): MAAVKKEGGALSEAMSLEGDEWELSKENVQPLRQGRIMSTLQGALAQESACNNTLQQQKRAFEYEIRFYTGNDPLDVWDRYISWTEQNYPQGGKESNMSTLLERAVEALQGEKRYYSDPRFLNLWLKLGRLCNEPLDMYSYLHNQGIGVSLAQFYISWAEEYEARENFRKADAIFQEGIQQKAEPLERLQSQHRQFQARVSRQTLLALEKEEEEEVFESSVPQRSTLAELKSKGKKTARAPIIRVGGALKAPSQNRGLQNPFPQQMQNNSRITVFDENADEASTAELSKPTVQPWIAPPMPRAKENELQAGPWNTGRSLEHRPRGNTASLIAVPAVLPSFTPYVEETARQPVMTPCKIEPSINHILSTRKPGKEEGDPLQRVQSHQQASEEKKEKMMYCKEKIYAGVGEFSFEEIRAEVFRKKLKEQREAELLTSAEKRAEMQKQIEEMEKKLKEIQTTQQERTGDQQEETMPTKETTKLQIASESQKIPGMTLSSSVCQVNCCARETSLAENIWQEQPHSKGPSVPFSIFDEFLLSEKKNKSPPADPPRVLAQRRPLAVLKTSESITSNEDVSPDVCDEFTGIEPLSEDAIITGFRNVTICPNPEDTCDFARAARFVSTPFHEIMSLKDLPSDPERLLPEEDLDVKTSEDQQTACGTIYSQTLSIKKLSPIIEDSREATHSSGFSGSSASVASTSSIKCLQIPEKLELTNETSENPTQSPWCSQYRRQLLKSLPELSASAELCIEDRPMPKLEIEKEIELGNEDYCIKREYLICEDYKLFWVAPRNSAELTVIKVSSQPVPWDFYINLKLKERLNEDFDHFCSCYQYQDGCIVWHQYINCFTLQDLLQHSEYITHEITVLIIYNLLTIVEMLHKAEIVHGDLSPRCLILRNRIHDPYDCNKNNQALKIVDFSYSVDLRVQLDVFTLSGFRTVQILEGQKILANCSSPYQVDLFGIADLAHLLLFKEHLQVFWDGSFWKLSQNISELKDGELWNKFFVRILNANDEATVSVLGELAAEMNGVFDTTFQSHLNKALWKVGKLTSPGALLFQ
# UniProt Q13555, sequence (Q13555 whole entry, looked up): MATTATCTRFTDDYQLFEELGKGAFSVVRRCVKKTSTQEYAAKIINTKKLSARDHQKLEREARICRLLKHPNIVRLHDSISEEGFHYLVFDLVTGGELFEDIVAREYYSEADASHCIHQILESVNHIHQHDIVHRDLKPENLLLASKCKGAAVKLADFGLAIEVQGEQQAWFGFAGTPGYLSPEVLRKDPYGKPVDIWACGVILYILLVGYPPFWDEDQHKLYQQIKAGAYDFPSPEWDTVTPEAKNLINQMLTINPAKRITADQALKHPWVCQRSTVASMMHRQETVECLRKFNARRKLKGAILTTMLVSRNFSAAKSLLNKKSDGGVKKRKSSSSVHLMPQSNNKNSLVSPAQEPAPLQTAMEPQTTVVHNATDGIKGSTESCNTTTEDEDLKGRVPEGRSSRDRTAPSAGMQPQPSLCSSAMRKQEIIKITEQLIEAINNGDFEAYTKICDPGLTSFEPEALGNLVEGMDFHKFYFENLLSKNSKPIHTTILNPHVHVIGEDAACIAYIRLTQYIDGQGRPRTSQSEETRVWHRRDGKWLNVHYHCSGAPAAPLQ
# UniProt Q9Y6K0, sequence (Q9Y6K0 whole entry, looked up): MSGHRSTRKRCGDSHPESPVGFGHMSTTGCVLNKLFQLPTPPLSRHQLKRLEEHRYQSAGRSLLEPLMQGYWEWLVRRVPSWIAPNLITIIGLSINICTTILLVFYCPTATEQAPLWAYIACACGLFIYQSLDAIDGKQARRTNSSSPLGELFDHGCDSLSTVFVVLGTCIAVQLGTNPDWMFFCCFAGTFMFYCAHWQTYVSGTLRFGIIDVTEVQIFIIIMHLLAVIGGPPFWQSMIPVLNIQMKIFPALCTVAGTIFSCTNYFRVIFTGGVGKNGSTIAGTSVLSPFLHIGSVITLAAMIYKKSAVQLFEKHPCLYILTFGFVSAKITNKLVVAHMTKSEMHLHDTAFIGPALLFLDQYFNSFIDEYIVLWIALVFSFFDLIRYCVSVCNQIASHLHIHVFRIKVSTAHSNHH
# UniProt Q06187, sequence (Q06187 whole entry, looked up): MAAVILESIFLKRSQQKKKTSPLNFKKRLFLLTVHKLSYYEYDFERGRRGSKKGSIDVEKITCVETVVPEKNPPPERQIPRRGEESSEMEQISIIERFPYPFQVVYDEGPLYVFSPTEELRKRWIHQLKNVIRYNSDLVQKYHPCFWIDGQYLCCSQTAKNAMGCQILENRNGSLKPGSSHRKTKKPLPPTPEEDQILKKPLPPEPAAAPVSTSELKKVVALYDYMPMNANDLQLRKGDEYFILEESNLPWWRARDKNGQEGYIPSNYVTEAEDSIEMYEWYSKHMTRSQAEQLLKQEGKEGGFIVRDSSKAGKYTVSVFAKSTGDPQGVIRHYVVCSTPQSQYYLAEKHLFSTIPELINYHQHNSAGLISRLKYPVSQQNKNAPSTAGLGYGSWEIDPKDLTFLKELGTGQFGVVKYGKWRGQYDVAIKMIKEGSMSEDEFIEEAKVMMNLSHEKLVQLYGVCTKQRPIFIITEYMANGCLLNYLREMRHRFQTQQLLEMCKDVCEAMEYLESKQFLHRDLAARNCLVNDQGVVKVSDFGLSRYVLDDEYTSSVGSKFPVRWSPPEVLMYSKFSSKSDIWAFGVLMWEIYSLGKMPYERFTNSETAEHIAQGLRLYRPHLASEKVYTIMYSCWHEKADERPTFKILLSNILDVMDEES
row,Target,log2 fold change
1,C12orf45 (UniProt Q8N5I9),-0.122
2,ATXN2 (UniProt Q99700),-0.021
3,CBX5 (UniProt P45973),-0.135
4,BSDC1 (UniProt Q9NW68),-0.026
5,ATG10 (UniProt Q9H0Y0),0.076
6,CEP76 (UniProt Q8TAP6),-0.027
7,CARD11 (UniProt Q9BXL7),-0.019
8,CCT6A (UniProt P40227),0.025
9,BUB1B isoform 3 (UniProt O60566),0.02
10,BTK isoform 2 (UniProt Q06187),-0.064
11,CAMK2G isoform 8 (UniProt Q13555),-0.037
12,CEPT1 (UniProt Q9Y6K0),0.061
